The structures appear in SMILES notation. About 8,600 (12%) of roughly 69,000 compounds showed an effect of 50% or more. What follows is part of a selection rich in strong results, with near analogues and random picks from the rest.

This experiment concerns Plasmodium berghei. As to the kind of experiment: Screen against P. berghei liver stage (PbLuc), transformed with Luciferase, at 10uM. The experiment is classed as functional, HepG2. Particulars: tested at 10 uM.
For `CN1CCc2c(sc3c2C(=O)NC(C=Cc2ccccc2)N3)C1` (stereo not drawn), the INHIBITION is given as -45.3%.
The value for `O=C(CCn1cncn1)NCC(c1ccco1)N1CCCCC1` (stereo not drawn) was 3.73%; that for `COc1ncccc1CNCc1c(C)nn(C)c1N1CCOCC1` was -10.1%.
The same measure for `CS(=O)(=O)CCCN1CCSCC1c1ccc(Cl)cc1` (stereo not drawn): 31.9%; for `Cc1cccc(C(=O)N2CCCCC2c2nc(C)cs2)n1` (stereo not drawn): -21.9%; for `COCC(=O)N1CCCN(Cc2cc(O)c3ccccc3n2)CC1`: 32.1%.
Consider `O=C(NC1CC1)[C@@H]1CN(Cc2ccc3c(c2)OCO3)C[C@H]2OCC[C@H]21`, for which the INHIBITION is on record as 13.7%.
The value for `Cc1ccc(CNC(=O)CN2CCOC(Cn3cncn3)C2)s1` (stereo not drawn) was 5.03%; that for `COc1ccccc1C1SCC(=O)Nc2c1c(=O)[nH]n2C1CCOCC1` (stereo not drawn) was 39.3%; that for `CN(C)[C@@H]1CCN(c2ncccn2)[C@H]1Cc1ccncc1` was 26.8%.
Regarding `CO[C@@H]1CCN(c2ncc(F)cn2)[C@@H]2CN(Cc3cccnc3)C[C@@H]21`, the INHIBITION is 31.4%.
For `CCCc1nnc(NCCc2noc(C3CC3)n2)o1`, the INHIBITION was determined as 16.5%.
The same measure for `CCN(CC1CN(Cc2nc(C3CC3)no2)CCO1)c1cccnn1` (stereo not drawn): 87.6%.
Consider `Cc1ncc(CNC(C)(C)CO)c2cc(C(=O)c3ccc(Br)cc3)oc12`, for which the INHIBITION came out at 65.3%.
The same measure for `Cc1nc(C(C)C)sc1C(C)N(C)C(=O)c1ccc(=O)n(C)c1` (stereo not drawn): 16.1%; for `Cc1cccc(-c2noc([C@@H]3C[C@@H](O)CN3CC3CCCCC3)n2)c1`: -27.5%; for `CO[C@H]1CCN(S(=O)(=O)c2cn(C)cn2)[C@H]1Cc1ccccc1`: -8.85%.
Regarding `Cc1ncsc1C(=O)NC1CCN(CCC#N)CC1`, the INHIBITION is recorded as 14.4%.
As for `O=C(NCc1ccc(F)cc1)NCC(O)(c1ccco1)C1CC1` (stereo not drawn), the INHIBITION stood at 66.9%.
The value for `CC(C)CC(=O)N(C)Cc1nc(C(F)(F)F)cs1` was 62.9%; that for `COc1coc(CN2CCCC(CCc3ccccc3F)C2)cc1=O` (stereo not drawn) was 60.4%.
The same measure for `O=C1[C@H]2CN(Cc3ccc(F)cc3)C[C@H]2CN1c1ccsc1`: 22.9%.
The same measure for `CC(C)C(O)CNC(=O)Nc1cnn(C(C)C)c1` (stereo not drawn): -4.73%; for `CS(=O)(=O)N[C@@H]1COC[C@@H]2CN(Cc3ccco3)C[C@@H]21`: 18.4%.
For `COCCOC(=O)N1CC2=CC(C)(C)COc3ccc(OC)c(c32)C1`, the INHIBITION came to -3.5%.
The value for `COc1cc(OC)cc(C(=O)NCc2nn(C)c3c2COCC3)c1` was 24.2%; that for `Cc1ncncc1-c1ccnc(N(C)C)n1` was 4.08%; that for `c1cncc(-c2noc(CNC3CCCN(c4cccnn4)C3)n2)c1` (stereo not drawn) was 8.66%.
`CCn1ccnc1CN1CCN(CC(O)c2cccc(F)c2)CC1` (stereo not drawn): the INHIBITION is -94.9%.
Consider `NCc1n[nH]c(-c2ccc(Br)cc2)n1`, for which the INHIBITION was -34.4%.
As for `CCOCCC(=O)Nc1cccc(Cl)c1COC`, the INHIBITION is listed as 33.7%.
On to `N#CC(NC(=O)CNC(=O)c1ccccc1)c1ccsc1` (stereo not drawn), for which the INHIBITION is 18.5%.
The value for `Cc1noc(C)c1CCC(=O)Nc1ccn(C)n1` was 71.2%; that for `CC(C)=CCN1CCN(Cc2nccn2C)[C@H]2CS(=O)(=O)C[C@H]21` was 23.9%.
The same measure for `O=C(NCc1cc[nH]n1)N1CCC(Oc2ccccc2Cl)CC1`: 50.2%; for `CC(C)CCNC(=O)C1CCN(c2ccc3nnc(C(C)C)n3n2)CC1`: 21%; for `Cc1nnsc1C(=O)N1CCN(C(=O)C2CCC2)[C@@H]2CS(=O)(=O)C[C@@H]21`: 47.2%.
For `C[C@H]1C(=O)NC[C@H]2CN(Cc3ccccc3)C[C@H]21`, the INHIBITION is listed as -9.27%.
On to `Cc1ccc(CC(=O)N2Cc3nccn3CC(CN(C)C)C2)cc1` (stereo not drawn), for which the INHIBITION is listed as 10.1%.
`Cc1noc(-c2ccc(N3CCN(Cc4nccn4C)CC3)nc2)n1`: the INHIBITION was 9%.
The same measure for `O=S(=O)(N1CCOCC1)N1CCc2sccc2C1`: 76.8%; for `Cc1csc(CNC(=O)NC(C)c2ccc3c(c2)CCC(=O)N3)n1` (stereo not drawn): 9.64%.
The same measure for `Cc1cc(C)n(Cc2cccc(C(=O)N(CCC#N)CCC#N)c2)n1`: 56%; for `O=C(Cc1ccc(F)cc1Cl)N[C@@H]1CCNC[C@H]1O`: 4.59%; for `COCCCN(Cc1ccccc1Cl)C1CCS(=O)(=O)C1` (stereo not drawn): 33.4%.
The value for `CCc1nc(CN(C)C2CCN(CCc3ccncc3)C2)no1` (stereo not drawn) was -12.2%; that for `O=C(Nc1cccnc1)C1CCN(c2cc(-n3ccnc3)ncn2)CC1` was 31.3%.
Take `CN1CCN(c2ncccc2CNc2ncccc2C#N)CC1`: the INHIBITION is recorded as -29.4%.
The value for `CCN1CCOCC12CCN(C(=O)Cc1ccccc1)CC2` was 28.7%.
The value for `CN1CCCCC[C@@H]2[C@@H]1[C@H](c1ccccc1)CN2C(=O)c1cccnc1` was 47.2%.
The value for `CN1CCCN(CC(=O)N2CCc3[nH]c(-c4ccccc4)nc3C2)CC1` was 17.6%; that for `O=C1CCc2cc(S(=O)(=O)NC(=O)c3ccc4c(c3)COC4)ccc2N1` was 62.9%; that for `CN1CCN(S(=O)(=O)c2ccc(C(=O)N3CC[C@@H](O)C3)cc2)CC1=O` was 1.41%.

For the origin of these results see ChEMBL document CHEMBL4513216, “Probing the Open Global Health Chemical Diversity Library for Multistage-Active Starting Points for Next-Generation Antimalarials” (ACS Infect Dis, 2020).
